# Where “and” joins values, the source holds several entries; their conditions need not be identical. Identical values can stand only once. Some compounds were tested as several samples or in several runs, with calls that do not always agree. Calls of active or inactive are those of the source. The calls were made as follows: active = hit-call score of the fitted dose curve at least 0.9, where 1 is the maximum; inactive = score below 0.9.
# Read-out: Monocyte Chemoattractant Protein-1 (MCP1), CCL2 (gene 6347)
# Experiment: BSK_BF4T_MCP1: BioMAP Diversity Plus: BF4T Assay for Monocyte Chemoattractant Protein-1 (MCP1) Biomarker Activity (AID 2284259)
# Conditions: primary human bronchial epithelial cells with fibroblasts
# How it was run: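 Co-culture of bronchial epithelial cells and dermal fibroblasts dosed with chemical; MCP-1 measured by ELISA 24 h later. Activity fitted in positive direction versus DMSO; cytotoxicity checked by SRB staining in parallel cultures.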
SMILES,outcome,AC50
C=CC(=O)OCCC(F)(F)C(F)(F)C(F)(F)C(F)(F)F,inactive,–
OCC(F)(F)C(F)(F)C(F)(F)C(F)(F)C(F)(F)C(F)(F)CO,inactive,–
NCC(F)(F)C(F)(F)C(F)(F)C(F)(F)C(F)(F)C(F)(F)C(F)(F)C(F)(F)F,inactive,–
O=S(=O)(OCC(F)(F)F)C(F)(F)C(F)(F)C(F)(F)C(F)(F)F,inactive,–
O=S(=O)(O)CCC(F)(F)C(F)(F)C(F)(F)C(F)(F)F,inactive,–
O=C(O)C(F)(F)C(F)(F)C(F)(F)OC(F)(C(F)(F)F)C(F)(F)F,inactive,5.77 µM (active)
O=C(F)C1(F)C(F)(F)C(F)(F)C(F)(F)C(F)(F)C1(F)F,inactive,–
CNS(=O)(=O)C(F)(F)C(F)(F)C(F)(F)C(F)(F)C(F)(F)C(F)(F)C(F)(F)C(F)(F)F,inactive,–
NS(=O)(=O)C(F)(F)C(F)(F)C(F)(F)C(F)(F)C(F)(F)C(F)(F)F,inactive,7.99 µM (active)
O=C(O)C(F)(F)C(F)(F)C(F)(F)OC(F)(F)F,inactive,–
COC(F)(C(F)F)C(F)(F)F (centres undefined),inactive,–
CCOC(=O)CC(=O)C(F)(F)C(F)(F)F,inactive,–
CN(C(=O)C(F)(F)C(F)(F)C(F)(F)F)[Si](C)(C)C,inactive,–
NC(=O)C(F)(F)C(F)(F)C(F)(F)C(F)F,inactive,–
O=S(=O)(Cl)C(F)(F)C(F)(F)C(F)(F)C(F)(F)C(F)(F)C(F)(F)C(F)(F)C(F)(F)F,–,46.5 µM (active) and 43.3 µM (active)
O=C(O)C(F)(F)C(F)(F)C(F)(F)C(F)(F)C(F)(F)C(F)(F)C(F)F,inactive,–
O=C(O)CCC(F)(F)C(F)(F)C(F)(F)C(F)(F)C(F)(F)C(F)(F)C(F)(F)F,inactive,0.949 µM (active)
CCN(CCO)S(=O)(=O)C(F)(F)C(F)(F)C(F)(F)C(F)(F)C(F)(F)C(F)(F)C(F)(F)C(F)(F)F,inactive,–
O=C(O)C(F)(F)C(F)(F)C(F)(F)C(=O)O,inactive,–

# Read-out: Intercellular Adhesion Molecule 1 (ICAM1), ICAM1 (gene 3383)
# Experiment: BSK_BF4T_ICAM1: BioMAP Diversity Plus: BF4T Assay for Intercellular Adhesion Molecule 1 (ICAM1) Biomarker Activity (AID 2284260)
# Conditions: primary human bronchial epithelial cells with fibroblasts
# How it was run: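 Co-culture of human bronchial epithelial cells and dermal fibroblasts exposed 24 h to chemical; cell-surface ICAM-1 quantified by ELISA. Parallel SRB total-protein staining assessed cytotoxicity; activity fitted relative to DMSO.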
row,SMILES,outcome
1,C=CC(=O)OCCC(F)(F)C(F)(F)C(F)(F)C(F)(F)F,inactive
2,OCC(F)(F)C(F)(F)C(F)(F)C(F)(F)C(F)(F)C(F)(F)CO,inactive
3,NCC(F)(F)C(F)(F)C(F)(F)C(F)(F)C(F)(F)C(F)(F)C(F)(F)C(F)(F)F,inactive
4,O=S(=O)(OCC(F)(F)F)C(F)(F)C(F)(F)C(F)(F)C(F)(F)F,inactive
5,O=S(=O)(O)CCC(F)(F)C(F)(F)C(F)(F)C(F)(F)F,inactive
6,O=C(O)C(F)(F)C(F)(F)C(F)(F)OC(F)(C(F)(F)F)C(F)(F)F,inactive
7,O=C(F)C1(F)C(F)(F)C(F)(F)C(F)(F)C(F)(F)C1(F)F,inactive
8,CNS(=O)(=O)C(F)(F)C(F)(F)C(F)(F)C(F)(F)C(F)(F)C(F)(F)C(F)(F)C(F)(F)F,inactive
9,NS(=O)(=O)C(F)(F)C(F)(F)C(F)(F)C(F)(F)C(F)(F)C(F)(F)F,inactive
10,O=C(O)C(F)(F)C(F)(F)C(F)(F)OC(F)(F)F,inactive
11,COC(F)(C(F)F)C(F)(F)F (centres undefined),inactive
12,CCOC(=O)CC(=O)C(F)(F)C(F)(F)F,inactive
13,CN(C(=O)C(F)(F)C(F)(F)C(F)(F)F)[Si](C)(C)C,inactive
14,NC(=O)C(F)(F)C(F)(F)C(F)(F)C(F)F,inactive
15,O=S(=O)(Cl)C(F)(F)C(F)(F)C(F)(F)C(F)(F)C(F)(F)C(F)(F)C(F)(F)C(F)(F)F,inactive
16,O=C(O)C(F)(F)C(F)(F)C(F)(F)C(F)(F)C(F)(F)C(F)(F)C(F)F,inactive
17,O=C(O)CCC(F)(F)C(F)(F)C(F)(F)C(F)(F)C(F)(F)C(F)(F)C(F)(F)F,inactive
18,CCN(CCO)S(=O)(=O)C(F)(F)C(F)(F)C(F)(F)C(F)(F)C(F)(F)C(F)(F)C(F)(F)C(F)(F)F,inactive
19,O=C(O)C(F)(F)C(F)(F)C(F)(F)C(=O)O,inactive

# Read-out: Interleukin-8 (IL8), CXCL8 (gene 3576)
# Experiment: BSK_MyoF_IL8: BioMAP Diversity Plus: MyoF Assay for Interleukin-8 (IL8) Biomarker Activity (AID 2284261)
# Conditions: primary human lung fibroblasts
# How it was run: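 IL-8 quantified by ELISA after 24 h compound exposure of primary human lung fibroblasts. SRB staining of parallel cultures flagged cytotoxicity; DMSO served as baseline.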
SMILES,outcome,AC50
Cc1ccc(O)c(-n2nc3ccccc3n2)c1,inactive,–
C=CC(=O)OCCC(F)(F)C(F)(F)C(F)(F)C(F)(F)F,inactive,–
OCC(F)(F)C(F)(F)C(F)(F)C(F)(F)C(F)(F)C(F)(F)CO,inactive,–
CCN(CC)c1ccc(N=Nc2ccccc2)cc1,–,5.41 µM (active)
NCC(F)(F)C(F)(F)C(F)(F)C(F)(F)C(F)(F)C(F)(F)C(F)(F)C(F)(F)F,inactive,–
O=C=NCc1cccc(CN=C=O)c1,inactive,–
O=S(=O)(OCC(F)(F)F)C(F)(F)C(F)(F)C(F)(F)C(F)(F)F,inactive,–
O=S(=O)(O)CCC(F)(F)C(F)(F)C(F)(F)C(F)(F)F,inactive,–
O=C(O)C(F)(F)C(F)(F)C(F)(F)OC(F)(C(F)(F)F)C(F)(F)F,inactive,–
O=C(F)C1(F)C(F)(F)C(F)(F)C(F)(F)C(F)(F)C1(F)F,inactive,–
CNS(=O)(=O)C(F)(F)C(F)(F)C(F)(F)C(F)(F)C(F)(F)C(F)(F)C(F)(F)C(F)(F)F,inactive,9.75 µM (active)
CC(C)(C)c1cc(CCC(=O)NCCCCCCNC(=O)CCc2cc(C(C)(C)C)c(O)c(C(C)(C)C)c2)cc(C(C)(C)C)c1O,inactive,–
CCN(CC)c1ccc(C=O)cc1,inactive,–
NS(=O)(=O)C(F)(F)C(F)(F)C(F)(F)C(F)(F)C(F)(F)C(F)(F)F,inactive,–
Cc1cnccn1,inactive,–
Cc1ccc(S(=O)(=O)C(I)I)cc1,inactive,–

SMILES,outcome,AC50
Cc1cc(O)c(C(C)(C)C)cc1C(C)(C)C,–,32.8 µM (active)
Cc1cc(C)c(O)c(C(C)(C)C)c1,inactive,–
O=C=Nc1cccc2c(N=C=O)cccc12,inactive,–
O=C(O)C(F)(F)C(F)(F)C(F)(F)OC(F)(F)F,inactive,–
O=C1c2c(O)ccc(Nc3ccc(CCO)cc3)c2C(=O)c2c([N+](=O)[O-])ccc(O)c21,–,1.65 µM (active)
COC(F)(C(F)F)C(F)(F)F (centres undefined),inactive,–
CCOC(=O)CC(=O)C(F)(F)C(F)(F)F,inactive,–
CC1=CC2C3C=CC(C3)C2C1C (centres undefined),inactive,–
CN(C(=O)C(F)(F)C(F)(F)C(F)(F)F)[Si](C)(C)C,inactive,–
NC(=O)C(F)(F)C(F)(F)C(F)(F)C(F)F,inactive,–
O=S(=O)(Cl)C(F)(F)C(F)(F)C(F)(F)C(F)(F)C(F)(F)C(F)(F)C(F)(F)C(F)(F)F,inactive,–
O=C(O)C(F)(F)C(F)(F)C(F)(F)C(F)(F)C(F)(F)C(F)(F)C(F)F,inactive,–
O=C(O)CCC(F)(F)C(F)(F)C(F)(F)C(F)(F)C(F)(F)C(F)(F)C(F)(F)F,inactive,–
CCN(CCO)S(=O)(=O)C(F)(F)C(F)(F)C(F)(F)C(F)(F)C(F)(F)C(F)(F)C(F)(F)C(F)(F)F,inactive,–
O=C(O)C(F)(F)C(F)(F)C(F)(F)C(=O)O,inactive,–
CCOC(C=C(C)CCC=C(C)C)OCC,inactive,–

# From PubChem BioAssay (EPA / NIEHS)
